The supplement of paper PMC6555819

Assays:
Assay in all cases: PBM binding z-score (relative to random genomic background probes); higher = stronger binding; sequences stand for … in GC…GCGATTGACAGCGTAGAATGAAGG
[1] = system: RARb homodimer (NR concentration 270 nM)
Outline: (§1)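 Binding z-scores were set against random background probes. The data came from custom Agilent 4×180K protein-binding microarrays carrying double-stranded probes with 34-nt variable regions, incubated 1 h with ligand-free nuclear receptor dimers. Partner-specific antibodies detected binding, and scanned fluorescence was regression-normalized.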

[2] = system: RARg:RXRa (NR concentration 270 nM, RXRa partner concentration 90 nM)
Outline: as §1

[3] = system: RARg homodimer (NR concentration 270 nM)
Outline: as §1

[4] = system: RXRa DBDmut IVT, anti-RXR (DBD mutation: RXRa K156A/R161A, NR concentration 90 nM)
Outline: as §1

[5] = system: RXRa homodimer (NR concentration 180 nM)
Outline: as §1

[6] = system: THRa:RXRa (NR concentration 90 nM, RXRa partner concentration 90 nM)
Outline: as §1

[7] = system: THRa homodimer (NR concentration 90 nM)
Outline: as §1

[8] = system: VDR homodimer (NR concentration 270 nM)
Outline: as §1

Sequence	PBM binding z-score [1]	PBM binding z-score [2]	PBM binding z-score [3]	PBM binding z-score [4]	PBM binding z-score [5]	PBM binding z-score [6]	PBM binding z-score [7]	PBM binding z-score [8]
CCTATTAGTTGACCGTAAGGGCAACCGAAGCTCG	2.75	1.73	1.51	0.339	0.616	2.29	1.78	1.06
ATCTCTAGGTAAACATAGTTCAGTGAATGCAAAT	1.42	0.884	0.928	-0.105	0.495	1.07	0.425	0.447
CGTCAAAGTTAAACTAAGGTAACGTAAAGCACGC	0.585	0.536	0.659	0.0253	0.521	4.04	1.78	0.399
GGACCAAGGTGAATAGGTCGTTGATGAGTAGGCG	1.93	2.62	1.51	-0.31	1.81	1.91	0.417	0.294
GCATATAGGTAAAACAAGGTGAAAGTCCGATTGT	0.61	0.353	0.33	0.273	0.55	4.2	0.967	0.035
TCATATAGGTAATTCAGGTGAAAGTCGGCATCTA	0.654	0.323	0.241	1.73	0.923	2.52	1.8	0.399
ACTAGTTGGTCAGTTGAGGTCACACACAATTCGG	4.23	3.87	4.02	1.51	4.05	5.15	5.39	4.05
CCTACTGGGCCATTCAGAGGTCATGGATCATATG	4.22	4.63	3.45	0.21	4.21	3.64	1.55	2.09
CGAACTAGATCAAGGACAGTGAATCTCCGCACGC	0.0367	-0.32	0.287	0.258	-0.168	1.22	1.24	-0.103
TCGAGTCGGTTACCAATGGGGCATTCAGCTTTCT	0.134	-0.35	-0.367	0.329	-0.284	-0.43	-0.423	-0.105
TAGCCAAGGTCATTGGGCCAGTATAGTACGCATC	4.21	5.55	5.5	3.08	5.46	4.06	2.04	3.47
CAAACTAGGTCACGAAAGGACAAAGTCGAATGAC	4.13	5.37	6.43	1.59	4.1	4.56	1.59	1.06
CCTACTGGGCCAAAAAGGTCTTTGATGCCGATAA	0.452	-0.217	-0.013	-0.428	-0.121	-0.113	-0.671	-0.382
ATCTCTAGGTAACAGTTCAGTGAATCCCGAGGAT	0.815	0.757	0.845	0.0711	0.513	0.831	0.517	0.915
AGAATGACGTTACCAAAGATCAGGGAAACGCTTG	-0.559	0.085	0.256	-0.636	0.0989	-0.427	-0.611	0.0201
CTGGAAAGGTCGTGCTCAGGTGAGTATACCAAAC	2.76	5.06	3.97	1.91	4.95	4.09	0.923	0.759
CGTCCAAGGTCAATGCCAGGTCAGTGAAAGCATT	4.92	7.69	6.75	3.86	5.27	4.71	3.6	3.03
GCTAGCAGGCCATTTGGGTCACTCAATGACGGGC	2	1.11	1.55	0.0537	0.821	1.94	0.534	0.524
GCTCGGAGCACAAGGTCAGAGCTTTGTCCGTAGA	2.85	2.63	2.19	0.228	2.25	2.75	0.948	0.184
CGTCCAAGGTCAGAGAGGTCAATGAATGCCGAGT	5.42	7	7.52	3.55	6.58	4.53	2.88	6.88
GGAACGAGTGCATTCGAGTTGATAGCATGGCGAT	-0.91	-0.352	0.0126	3.87	-0.0218	1.92	-1.23	4.44
GCTAGTTGGTCAGTAATAGGTCACACACCGGTCG	3.86	3.12	2.58	0.228	2.43	2.06	0.841	0.317
GCTTGTAGATCAAGATTAAGAAAGACTAAGCTAA	-1.07	-0.362	-0.206	-0.488	-0.324	-0.364	-0.81	-0.356
TCTCGGACGACACGAAGGTCAGAGCTTTCCAGAG	3.12	2.49	2.65	0.495	2	1.53	0.0855	0.189
TCATATAGGTAAATGCTAGGTGAAAGGCCGATCT	0.766	0.683	0.329	1.57	0.896	1.53	0.386	0.46
AGTCAAAGTTCATGTAGGTAACGTAAGATATGCT	3.73	5.31	5.84	4.74	4.45	2.65	-0.0581	4.64

Sequence	PBM binding z-score [1]	PBM binding z-score [2]	PBM binding z-score [3]	PBM binding z-score [4]	PBM binding z-score [5]	PBM binding z-score [6]	PBM binding z-score [7]	PBM binding z-score [8]
TATCGGAGGACACGAAGGTCAGAGCTTTCCAGAG	3.47	3.17	3.73	0.00455	1.79	2.88	0.977	1.46
TTACCAAGGTGAAAGGCCGTTGATGCACGCCTTG	1.1	0.963	0.384	-0.3	1.3	1.45	0.31	-0.0991
CCTTACGGGTCAAGTTTATAGCACGGGTGGTACG	3.32	5.13	4.78	2.07	5.03	2.56	0.164	3.09
CCTCCTGGGCCAAAGGTCATTGATTCCAATGCTC	4.24	5.81	4.61	0.646	6.35	3.17	0.804	2.32
CCGACTGGGGCAAGGTTATCATAACGCACAGCCA	1.27	1.03	1.08	0.0521	1.12	1	0.224	0.128
TCTTGTAGATCAGAGGTTAAGAAAGCCGAAGCCT	0.579	0.522	0.221	0.653	1.5	0.868	-0.337	0.103
ACTAGCAGGCCAAGTTTGGGTCCCTCAAACAAAG	-0.155	-0.211	-0.235	-0.528	-0.565	0.0407	-0.344	-0.397
AGAATGAGGTTATACGTGGATCAGGGAAGAAAGT	1.08	1.69	0.925	1.84	2.1	2.48	1.1	1.21
CTACCATGGTGAACAAGGTCGTTGATTACTATTC	1.04	0.598	0.184	0.982	0.913	1.99	1.1	1.41
TCTCGGAGGACACGAAAGATCAGAGCTCGACATC	0.303	0.634	1.18	0.716	0.321	1.2	0.159	-0.53
CAAACTAGGTCAAGAGGTCAAAGCCCGCTTCCCG	5.64	8.19	7.34	2.92	7.83	4.46	2.47	3.87
TGAATGAGGTTAAAGATCAAGGAACGTGGCGTCG	0.599	2.57	1.35	1.24	4.06	2.41	0.289	0.251
CCTGCTAGGTCAATGGTCAACTAAAGCAGCTCGC	3.11	3.77	4.5	1.64	2.55	2.41	0.723	0.324
TCATATAGTTAAATGCTAGGTGAAAGTCCGATCT	0.141	0.1	0.364	1.68	0.476	0.852	0.605	0.158
TCATATAGGTAAACATGTGAAAGTCCGTAAGTTA	0.34	0.489	0.354	1.66	1.06	0.435	0.267	0.405
TCGAGTAGGTTAGTCGGAGCATTCAGCCAACATA	-0.533	-0.461	-0.343	-0.252	-0.401	-0.658	-0.781	-0.514
ATCTCTAGGTAAAATTCAGTGAAAGATCGATAGA	-0.326	0.344	0.677	0.391	0.121	0.32	0.151	0.281
ACTAGCAGGCCAAGTTTGGGTCACTCATACAAAG	2.32	2.26	1.53	-0.0603	0.947	2.47	1.27	0.331
CGTCCAAGGTCATAGGAGGTCAGTGACGACAGAT	5.23	6.83	7.27	4.28	7.54	5.3	3.25	4.76
ATCGAAAGGTCGACGAGGTGAGTCTACACCGTTT	3.08	4.01	3.95	1.04	4.04	3.99	1.04	0.956
CGAACTAGGTCAGAACAGGACAGTGAGGGATGAT	2.12	2.44	3.18	0.709	1.47	3.57	0.102	-0.141
AGAATGAGGTTACCAAAGATCAGGGATACGCTTG	1.07	2.08	1.72	1.22	2.54	2.8	1.06	0.23
GCTAGAAGGCCATTTGGGTCACTCAATGACGGGC	2.47	1.61	2.24	0.256	1.05	2.42	0.686	1.05
TCTCGGAGGACACGAAGGTCAGGGCTTTCCAGAG	4.09	3.4	3.91	0.802	2.43	3.13	1.27	1.16
GATACAGGGTCAGCTAGAGGCGAGAGTATGGAAA	2.7	5.04	4.34	1.57	4.51	2.79	0.319	0.871
AGAATGAGGTTATTAAGATCAGTGAATTGCGGTC	0.636	1.21	0.905	2.02	1.67	2.17	0.753	1.09
